# According to PubChem BioAssay AID624295 (Southern Research Specialized Biocontainment Screening …, 2012):
# Values without a mark were called inactive. How the calls were made is not given here.
# Assay: viability of Vero 76 cells – cell-based, set 6, cytotoxicity control for VEEV inhibitor project (AID 624295)
# Settings: Vero 76 cells viability, cytotoxicity counter-screen; series mostly up to 25 µM; viability: at the top concentration
row,SMILES,viability
1,CN1CCN(Cc2nc3ccc([N+](=O)[O-])cc3c(=O)n2-c2ccccc2F)CC1,87.8% [at 50 µM]
2,CCN1CCN(Cc2nc3ccc([N+](=O)[O-])cc3c(=O)n2-c2ccc(F)cc2)CC1,94%
3,CCN1CCN(Cc2nc3ccc([N+](=O)[O-])cc3c(=O)[nH]2)CC1,94.6%
4,O=c1c2cc([N+](=O)[O-])ccc2nc(CN2CCNCC2)n1-c1ccccc1F,74.1% [at 50 µM]
5,CCN1CCN(Cc2nc3ccc(C(N)=O)cc3c(=O)n2-c2ccccc2)CC1,94.3%
6,CCN1CCN(Cc2nc3cc([N+](=O)[O-])ccc3c(=O)n2-c2ccccc2)CC1,90%
7,CCN1CCN(Cc2nc3ccc([N+](=O)[O-])cc3c(=O)n2C(C)C)CC1,85.8%
8,O=c1c2cc([N+](=O)[O-])ccc2nc(CN2CCCCC2)n1-c1ccccc1F,96.7%
9,O=c1c2cc([N+](=O)[O-])ccc2nc(CN2CCNCC2)n1-c1ccccc1,96%
10,CCN1CCN(Cc2nc3cccc([N+](=O)[O-])c3c(=O)n2-c2ccccc2)CC1,82.6%
11,CCN1CCN(Cc2nc3ccc([N+](=O)[O-])cc3c(=O)n2-c2cccc(F)c2)CC1,98.8%
12,CCN1CCN(Cc2nc3ccc([N+](=O)[O-])cc3c(=O)n2-c2ccccc2)CC1,77.2% [at 50 µM]
13,NS(=O)(=O)c1ccc(-n2c(-c3ccccc3)nc3ccc(Br)cc3c2=O)cc1,91.6%
14,CCN1CCN(Cc2nc3ccc(C(=O)N(C)C)cc3c(=O)n2-c2ccccc2)CC1,102%
15,CCN1CCN(Cc2nc3ccc(I)cc3c(=O)n2-c2ccccc2)CC1,79.1%
